# Reference: ChEMBL document CHEMBL4513216, “Probing the Open Global Health Chemical Diversity Library for Multistage-Active Starting Points for Next-Generation Antimalarials” (ACS Infect Dis, 2020)
# The whole screen tested about 69,000 compounds, of which about 8,600 (12%) showed an effect of 50% or more. Many of the other results were omitted from the sample, so strong results are more common in it than they were.
# Tested on: Plasmodium berghei
# Assay: Screen against P. berghei liver stage (PbLuc), transformed with Luciferase, at 10uM
# Assay type: functional, HepG2
# Conditions: tested at 10 uM
row,SMILES,INHIBITION
1,Cc1nc(N(C)C2CCCCC2)ncc1C(C)NC(=O)c1cccnc1 (stereo not drawn),77.5%
2,CC(C)(C)c1cc(NC(=O)CN2CCn3c(nnc3C3CC3)C2)on1,-3.8%
3,Cc1nnc(CCNC2CCN(c3ncnc4c(C)csc34)CC2)s1,61.8%
4,Cc1ccc(-c2nc(CN3CCn4c(nnc4C4CC4)C3)co2)cc1,-25.9%
5,CC1CCC(NS(=O)(=O)CC(=O)Nc2ccccc2N2CCCC2)CC1 (stereo not drawn),-52.2%
6,CC(c1nc(C2CC2)no1)N1CCN(Cc2noc(C3CC3)n2)CC1 (stereo not drawn),51.1%
7,Cc1ccc(-c2cc(CNC(=O)N3CCC(N(C)C)CC3)on2)cc1,17.4%
8,CCc1nc(C)c(C(=O)NCCN2CCC(C)CC2)s1,15.6%
9,O=C(NCCN1CCCCCC1=O)c1ccc(=O)[nH]n1,33.7%
10,COCCn1cc2c(n1)C(CNCc1cccc(OC)c1)OCC2 (stereo not drawn),17.4%
11,CCNc1ccnc(N2CCN(Cc3ncccc3C)CC2)n1,51.3%
12,O=C(Nc1ccncc1)NC1CCN(c2ccccc2OC(F)F)C1 (stereo not drawn),79%
13,CS(=O)(=O)NCC1CCCN(C(=O)COCc2ccccc2)C1 (stereo not drawn),32.6%
14,COCC1N(C(=O)N2CCOCC2)C2CCC1(O)CC2 (stereo not drawn),33.6%
15,CCc1cnc(CN(C)C(=O)NC2CCN(C)C2=O)s1 (stereo not drawn),68.2%
16,Cc1nn(C(C)C)c(C)c1NC(=O)c1cccnc1,7.18%
17,Cn1cc([C@@H]2CN(S(=O)(=O)c3cccnc3)C[C@H]2N)c2ccncc21,-30.435%
18,CS(=O)(=O)N1CCC(Oc2ccc(C(=O)NC3CCCC3)cc2Cl)CC1,-14.5%
19,COCCNC(=O)c1c(-n2cnnn2)sc2c1CCCC2,-6.42%
20,CN(Cc1cnn(C)c1)C(=O)c1ccc(=O)n(C)n1,-19.7%
21,CN(C)C(=O)CN1CCOCC2(C1)CN(c1ncccn1)CCO2 (stereo not drawn),11.6%
22,Cn1cc2c(n1)C(COCC1CC1)CN(Cc1ccccn1)C2 (stereo not drawn),12.5%

row,SMILES,INHIBITION
1,COc1ccccc1Nc1nc2c(s1)C(=O)CN(C(=O)CC(C)C)C2,59%
2,C=c1ccoc1=C1NN=C(CNC2CCCN(c3cccnn3)C2)O1 (stereo not drawn),56.05%
3,c1ccc2c(c1)N(CC1CCOC1)CC21CCN(c2cnccn2)CC1 (stereo not drawn),84.7%
4,CN(Cc1ccc(Cl)s1)C(=O)COc1cccc(C(N)=O)c1,-19%
5,CCc1nccn1C1CCCN(C(=O)c2cnn(C)c2C2CC2)C1 (stereo not drawn),44.8%
6,Cc1cccc(CN2CCC3(CCN(c4ccccn4)C3)C2=O)c1 (stereo not drawn),20.7%
7,Cc1ccc(CN2CCS(=O)(=O)C(C)(C)C2)cc1C,70.1%
8,Cc1cccc(-c2nccn2-c2cccc(CC(=O)O)c2)n1,11.9%
9,CNC(=O)CN1CCO[C@H]2CN(CC3CCOC3)C[C@H]21 (stereo partly drawn),8.85%
10,CSCCC(=O)N1CCN(CC(C)(C)O)CC1,-94.3%
11,CS(=O)(=O)N1CCN(C(=O)CCn2cccn2)CC1,17.32%
12,O=C(O)[C@@H]1CN(C(=O)CCN2CCCCC2)C[C@H]1c1ccccc1,-24%
13,Cc1ccc(CN2CCC3(CC2)C(=O)N(C)c2ccccc23)s1,31.8%
14,CCc1nnsc1C(=O)NCCc1nnc2n1CCC2,14.3%
15,COc1cccc(CN(C)C(=O)CN2CCN(c3nccs3)CC2)c1,60.4%
16,CCN1CC(C(=O)N2CCN(c3cnn(C)c(=O)c3)CC2)CCC1=O (stereo not drawn),-22%
17,Cc1ccc(C#N)cc1NC(=O)NC1CCCN(c2ncccn2)C1 (stereo not drawn),42%
18,CCOCC1CN(C(=O)c2ccnnc2)Cc2cnn(C)c21 (stereo not drawn),-2.35%
19,Cc1nn(C)c(Cl)c1C1CCCN1C(=O)c1ccc(N(C)C)nn1 (stereo not drawn),53.8%
20,CC1CN(C(=O)c2cscn2)c2ccccc2S1 (stereo not drawn),63.7%
21,CCc1cnc(N)nc1NCc1ccc(OC)c(OC)c1,44%
22,O=C(CC1CC1)N1CC[C@H]2[C@@H]1CCC(=O)N2c1cccnc1,58.6%

row,SMILES,INHIBITION
1,Cc1ccc(CCC(=O)N2CCC(Nc3cccnn3)CC2)cc1,52.5%
2,COc1cccc(NC(=O)CC2Cn3ncnc3NC2=O)c1 (stereo not drawn),25.9%
3,CNc1cc(C2CCN2c2ncccn2)nc(C)n1 (stereo not drawn),15.5%
4,O=C(NCC1CCCCC1)N1C[C@@H]2C[C@@H]1CN2,9.97%
5,CN(Cc1ccncn1)C(=O)CCc1[nH]nc2c1CCCC2,33.9%
6,CC(C(=O)N1CCOCC1)n1cncn1 (stereo not drawn),-18.8%
7,Cc1nc(CN2C(=O)CCC23CCN(Cc2ccccn2)CC3)cs1,19.4%
8,OC(CN1CCN(Cc2nnc(C3CC3)o2)CC1)c1ccccc1 (stereo not drawn),-7.06%
9,COCCOc1ncccc1C(=O)N1CCCCC1c1nccs1 (stereo not drawn),-38.7%
10,c1cnc(N2CCN(CCn3ccnc3-c3c[nH]cn3)CC2)nc1,14.5%
11,Cc1cccc(NC(=O)N2CCCn3cnc(CN(C)C(C)C)c3C2)c1,-6.3%
12,CCCN1CCC(CC(=O)NCCc2nc(C)cc(C)n2)CC1,-37.2%
13,O=C(NCCC1COc2ccccc2O1)c1ccc(-c2cn[nH]c2)nc1 (stereo not drawn),48.9%
14,Cc1ccccc1-c1cc(CC2(C(=O)O)CCOCC2)on1,-21.4%
15,CCN(CC)c1ccc(C(=O)N2CCCC(n3cncn3)C2)cn1 (stereo not drawn),-12.7%
16,Cc1noc(C)c1-c1ccc(C2CCCN2C(=O)c2cccnn2)nc1 (stereo not drawn),31.6%
17,CN1CCN(C(=O)c2ncn3c2CNS(=O)(=O)c2ccccc2-3)CC1,15.3%
18,CSc1ccc(CN(CCO)C(=O)CCOc2ccccc2)cc1,15.7%
19,CCC[C@H]1CN(C(=O)Cn2ccccc2=O)C[C@@H]1NS(C)(=O)=O,20.6%
20,CCn1cc(C(=O)Nc2ccccc2C(=O)OC)cn1,21.5%
21,Cc1ccn(CCC(=O)N2CCCC(Cc3cccnc3)C2)n1 (stereo not drawn),41.2%
22,Cc1ccc(CN2CCn3cc(CNC(=O)c4cnn(C)c4)nc3C2)s1,16.8%

row,SMILES,INHIBITION
1,Cc1cn([C@@H]2CC3(CCNCC3)OC[C@@]2(C)O)c(=O)[nH]c1=O,37.1%
2,CCc1nc(NCc2ccccn2)c2c(n1)c(C)nn2C,42.1%
3,Cc1nc(CN(C)Cc2csc(-c3cccs3)n2)co1,15.7%
4,CNC(=O)[C@@H]1C[C@@H](NC(=O)Cc2cccs2)CN1C1CCOCC1,23.5%
5,c1cncc(COCc2nnn3c2CN(Cc2ccsc2)CC3)c1,-9.26%
6,CN(C)[C@@H]1CCN(c2ncccn2)[C@H]1Cc1cccnc1,-31.4%
7,CN(CC(F)(F)F)C(=O)COc1nc(Cc2ccc(F)cc2)no1,40.6%
8,NC(=O)CC1CCCCN1C(=O)c1cccc(C(F)(F)F)c1 (stereo not drawn),37.4%
9,CC(=O)N1CCC(NC(=O)c2cc(S(N)(=O)=O)ccc2C)CC1,-21.3%
10,OC1(CNC2CCN(c3ccccn3)CC2)CCc2ccccc21 (stereo not drawn),7.31%
11,COc1cccc(OCC(=O)N2CCCSCC2CN2CCOCC2)c1 (stereo not drawn),44.9%
12,O=C(c1cc(C2CC2)on1)N1CCC(Oc2ncccc2Br)CC1,44.2%
13,N#Cc1cc(C(F)(F)F)ccc1NCC1CCS(=O)(=O)CC1,56.4%
14,CC(C)N(Cc1ccccc1)Cc1csc(-c2ncccn2)n1,-50.2%
15,CN(C)c1cc(C(=O)Nc2ccccc2C(=O)NC(C)(C)C)ccn1,7.4%
16,Cc1nc(C)c(CNCC2CCCn3ccnc32)s1 (stereo not drawn),28.7%
17,Cc1cnc(C(=O)NCC2CCOc3ccccc3C2)cn1 (stereo not drawn),24.4%
18,COc1ccc(CNC(=O)CCSCc2csc(C)n2)cn1,-12.2%
19,O=C(CCNC(=O)c1ccoc1)Nc1cc(F)ccc1F,24.8%
20,Cc1ncc(CN2CCCC2)c2cc(C(=O)c3ccc(Br)cc3)oc12,44.5%
21,CN(C)C(=O)C1OC2(CCN(C(=O)N(C)C)CC2)c2ccccc21 (stereo not drawn),14.1%
22,CCC[C@@H]1CN(Cc2ccccc2-c2ccco2)C[C@H]1NC(C)=O,-20%

row,SMILES,INHIBITION
1,Cc1cc(C(C)NCCN2CCC(N(C)C)CC2)c(C)s1 (stereo not drawn),46.6%
2,Cc1ccc(-n2cc(CN3CCN(C)[C@@H]4CS(=O)(=O)C[C@@H]43)cn2)cc1,29.1%
3,Cc1cc(N2CCC(NC(=O)CCC3CCCO3)CC2)nc(C)n1 (stereo not drawn),62.2%
4,COCCC(=O)NCCc1nc(N(C)C)ncc1-c1ccncc1,2.5%
5,O=C(NC1CC1)c1nc(COc2ccc3c(c2)OCO3)no1,35.1%
6,O=C(NCCNC(=O)c1scnc1Cl)c1ccccc1,30.3%
7,CC(C)c1nc(CN2CCCCC2)cs1,47.9%
8,Cc1ccc(CN2CC[C@H]3OCC[C@@]3(C(=O)N3CCCO3)C2)s1,23.3%
9,O=S(=O)(CCNCc1ccc2c(c1)CCO2)N1CCOCC1,-3.19%
10,COc1c(C2CCCN2C(=O)c2c(C)noc2C)c(C)nn1C (stereo not drawn),19.4%
11,N#CC1(C(=O)N2CCOC(c3ccc(F)cc3)C2)CCCC1 (stereo not drawn),54.2%
12,CS(=O)(=O)c1ccc(CN2CCCCC2c2cccc(F)c2)cc1 (stereo not drawn),34%
13,CC(C)(C)CN1CCCC(c2nccnc2Nc2cnccn2)C1 (stereo not drawn),51.7%
14,O=C(Nc1ccccc1-c1ccccc1)NC1CCC2(C1)OCCO2 (stereo not drawn),-6.67%
15,O=C(c1cccnc1)N1CCCC2(CCN(c3ccsc3)C2=O)C1 (stereo not drawn),-33.7%
16,CC(C)c1nc(CCn2cncn2)n(-c2ccc3c(c2)OCCO3)n1,3.96%
17,CN1C(=O)CC(C(=O)O)C12CCN(Cc1cc(Cl)ccc1F)CC2 (stereo not drawn),50.5%
18,O=S(=O)(c1cccnc1)N1CCN(CCn2ccnc2)CC1,-0.113%
19,COc1cc(C(=O)N(Cc2ccco2)C2CC2)cc(OC)c1OC,53.4%
20,CCS(=O)(=O)NCc1nc(C)cc(N2CCCC2)n1,25.1%
